# The supplement of paper PMC9694430
# Key:
# Assay in all cases: thermal shift delta Tm vs DMSO control; higher = stronger stabilization (binding)
# Conditions in all cases: 12.5 µM; protein concentration 2 µM
# LOC_OS02G45750-cb003 = test system: LOC_OS02G45750-cb003
# How it was run: (§1)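 Rice kinase domain constructs were expressed in E. coli, purified, and tested by differential scanning fluorimetry with compound added in DMSO. Each well of a 96-well plate held 19.5 μl of 2 μM kinase in 100 mM potassium phosphate pH 7.5, 150 mM NaCl, 10% glycerol and 5 × SYPRO Orange, and fluorescence was read from 25°C to 95°C at 0.05°C/s. The melting temperature shift is the mean of triplicates, taken against protein with DMSO alone after Boltzmann fitting.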
# LOC_OS02G54510-cb004 = test system: LOC_OS02G54510-cb004
# How it was run: as §1
# LOC_OS03G04050-cb001 = test system: LOC_OS03G04050-cb001
# How it was run: as §1
# LOC_OS03G12390-cb001 = test system: LOC_OS03G12390-cb001
# How it was run: as §1
# LOC_OS03G27990-cb004 = test system: LOC_OS03G27990-cb004
# How it was run: as §1
# LOC_OS03G50450-cb001 = test system: LOC_OS03G50450-cb001
# How it was run: as §1
# LOC_OS03G50810-cb003 = test system: LOC_OS03G50810-cb003
# How it was run: as §1
# LOC_OS04G35114-cb001 = test system: LOC_OS04G35114-cb001
# How it was run: as §1
# LOC_OS04G38480-cb003 = test system: T1, LOC_OS04G38480-cb003
# T1 sequence (whole entry): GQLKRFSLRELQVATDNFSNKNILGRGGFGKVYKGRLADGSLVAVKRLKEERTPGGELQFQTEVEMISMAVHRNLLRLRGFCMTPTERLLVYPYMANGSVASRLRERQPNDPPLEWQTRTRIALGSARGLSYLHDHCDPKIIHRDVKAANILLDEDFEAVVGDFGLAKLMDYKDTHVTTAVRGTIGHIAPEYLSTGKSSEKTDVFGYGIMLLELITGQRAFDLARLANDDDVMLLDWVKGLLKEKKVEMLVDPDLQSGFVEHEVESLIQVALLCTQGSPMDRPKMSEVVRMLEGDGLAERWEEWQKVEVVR
# How it was run: as §1
# LOC_OS04G41100-cb001 = test system: T2, LOC_OS04G41100-cb001
# T2 sequence (whole entry): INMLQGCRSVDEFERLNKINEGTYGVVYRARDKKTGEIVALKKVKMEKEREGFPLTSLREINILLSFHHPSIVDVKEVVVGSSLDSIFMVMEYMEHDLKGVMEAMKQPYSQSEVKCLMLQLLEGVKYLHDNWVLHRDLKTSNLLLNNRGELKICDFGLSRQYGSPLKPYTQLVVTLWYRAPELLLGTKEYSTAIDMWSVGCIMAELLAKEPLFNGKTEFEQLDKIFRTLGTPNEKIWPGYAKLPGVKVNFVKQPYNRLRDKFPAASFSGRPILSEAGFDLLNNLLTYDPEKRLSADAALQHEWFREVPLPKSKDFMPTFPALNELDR
# How it was run: as §1
Structure (SMILES),thermal shift delta Tm (LOC_OS02G45750-cb003),thermal shift delta Tm (LOC_OS02G54510-cb004),thermal shift delta Tm (LOC_OS03G04050-cb001),thermal shift delta Tm (LOC_OS03G12390-cb001),thermal shift delta Tm (LOC_OS03G27990-cb004),thermal shift delta Tm (LOC_OS03G50450-cb001),thermal shift delta Tm (LOC_OS03G50810-cb003),thermal shift delta Tm (LOC_OS04G35114-cb001),thermal shift delta Tm (LOC_OS04G38480-cb003),thermal shift delta Tm (LOC_OS04G41100-cb001)
CCN1CCN(Cc2ccc(Nc3ncc(F)c(-c4cc(F)c5nc(C)n(C(C)C)c5c4)n3)nc2)CC1,3.28 °C,0.25 °C,0.17 °C,1.39 °C,0.47 °C,0.16 °C,2.97 °C,2.79 °C,1.91 °C,5.62 °C
C[C@@]1(C(=O)Nc2ccc(F)nc2)CCCN1c1nc(Nc2cc(C3CC3)n[nH]2)c2cccn2n1,-1.4 °C,2.49 °C,0.25 °C,0.55 °C,0.21 °C,-0.6 °C,1.17 °C,2.02 °C,1.6 °C,0.62 °C
CCN1CCN(Cc2ccc(-c3cc4c(N[C@H](C)c5ccccc5)ncnc4[nH]3)cc2)CC1,6.37 °C,0.94 °C,-0.21 °C,1.63 °C,2.76 °C,0.56 °C,1.13 °C,3.16 °C,1.7 °C,0.38 °C
Cc1ccc([N+](=O)[O-])cc1S(=O)(=O)N(C)/N=C/c1cnc2ccc(Br)cn12,1.33 °C,0.35 °C,0.72 °C,0.02 °C,0.5 °C,0.64 °C,0.47 °C,1.17 °C,3.16 °C,1.09 °C
"Nc1cc(C(F)(F)F)c(-c2cc(N3CCOCC3)nc(N3CCOCC3)n2)cn1 [Buparlisib (BKM120, NVP-BKM120)]",0.32 °C,-0.07 °C,0.3 °C,-0.03 °C,0.23 °C,0.11 °C,0.38 °C,0.31 °C,0.85 °C,0.22 °C
Cc1ccc(NC(=O)c2ccc(CN3CC[C@H](N(C)C)C3)c(C(F)(F)F)c2)cc1Nc1nccc(-c2cncnc2)n1 [Bafetinib (INNO-406)],0.37 °C,3.32 °C,0.29 °C,0.16 °C,0.43 °C,0.25 °C,0.34 °C,0.18 °C,0.66 °C,0.35 °C
NC[C@@](O)(c1ccc(Cl)cc1)c1ccc(-c2cn[nH]c2)cc1,1.24 °C,0.3 °C,0.31 °C,0.49 °C,0.56 °C,0.8 °C,0.36 °C,1.05 °C,1.51 °C,0.81 °C
CN(C)CCOc1ccc(-c2nc(-c3ccncc3)c(-c3ccc4c(c3)CC/C4=N\O)[nH]2)cc1,0.22 °C,0.08 °C,0.13 °C,-0.23 °C,0.06 °C,0.04 °C,0.55 °C,0.33 °C,0.74 °C,0.3 °C
CNc1nc(Nc2cnn([C@H]3CCN(C4COC4)C[C@@H]3F)c2Cl)ncc1C(F)(F)F,10.5 °C,0.35 °C,0.37 °C,9.14 °C,2.39 °C,5.54 °C,4.12 °C,4.01 °C,3.09 °C,0.6 °C
CN(C)Cc1cccc(N/C(=C2\C(=O)Nc3cc(C(N)=O)ccc32)c2ccccc2)c1,1.35 °C,0.37 °C,0.38 °C,3.49 °C,3.05 °C,0.35 °C,1.47 °C,3.48 °C,0.38 °C,0.47 °C
Nc1ncnc2c1c(-c1cnc3[nH]ccc3c1)nn2C1CCCC1,2.27 °C,3.34 °C,0.54 °C,5.27 °C,1.19 °C,0.86 °C,0.88 °C,4.32 °C,1.28 °C,0.51 °C
